# Measurements: PubChem BioAssay (Tox21)
# Several values for one entry are separate records, joined by “and”; a condition that tells them apart may be missing. Equal values may be shown once. Results filed as inconclusive are left out. Entries that show only a call come without a potency. Some compounds were tested as several samples or in several runs, with calls that do not always agree. Activity calls are given as the source filed them. Unless noted, calls follow the shape of the full dose curve.
# Assays:
# [1] = Nuclear factor erythroid 2-related factor 2/antioxidant responsive element (Nrf2/ARE) small molecule agonists: qHTS cell viability counter screen in human keratinocytes (AID 1919968; active = well fitted curve in the direction sought with a large enough effect in the repeat runs; an effect the other way counts as inactive or inconclusive; also: nearly all actives have a fitted effect of over 55% in size)
# Outline: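 Cytotoxicity was multiplexed with the Nrf2/ARE luciferase assay in the same wells. Stably transfected HaCaT keratinocytes were treated with test compounds for 23 h at 37 C. Cell viability was then measured by CellTiter-Fluor fluorescence.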
# [2] = Nuclear factor erythroid 2-related factor 2/antioxidant responsive element (Nrf2/ARE) small molecule agonists: luciferase reporter gene qHTS assay in human keratinocytes (AID 1919969); also: nearly all actives have a fitted effect of over 35% in size
# [3] = G protein-coupled receptor (GPCR) small molecule agonists, calcium flux assay: HEK293 wild type cell line counter screen (AID 1920065)
# Outline: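 Seed cells, incubate 18 h (37 C, 5% CO2); add calcium dye, 1 h at 37 C; pin-transfer compounds, ATP control or DMSO; read fluorescence 480/540 nm each second for 3 min.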
# [4] = p53 small molecule agonists, cell-based qHTS assay with rat liver microsomes (AID 1963578)
# Outline: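 p53RE-bla cells were exposed to compounds together with rat liver microsomes (0.5 mg/mL final) and NADPH (0.5 mg/mL final) for 16 h at 37 C, then read by LiveBLAzer beta-lactamase fluorescence after 2 h at room temperature.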
# [5] = p53 small molecule agonists, cell-based qHTS assay with human liver microsomes: qHTS cell viability counter screen (AID 1963579); also: nearly all actives have a fitted effect of over 45% in size
# Outline: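 p53RE-bla cells (4,000/well) were pre-incubated 5 h at 37 C, then given compounds in DMSO plus human liver microsomes (0.5 mg/mL final) and NADPH (0.5 mg/mL final) for 16 h at 37 C. Viability was read by CellTiter-Glo luminescence.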
# [6] = p53 small molecule agonists, cell-based qHTS assay with rat liver microsomes: qHTS cell viability counter screen (AID 1963580); also: nearly all actives have a fitted effect of over 45% in size
# Outline: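 Counter screen for cytotoxicity under metabolic activation: rat liver microsomes and NADPH, 0.5 mg/mL final each, added with compounds to p53RE-bla HCT-116 cells; 16 h at 37 C, then ATP luminescence read.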
# [7] = p53 small molecule agonists, cell-based qHTS assay: qHTS cell viability counter screen (AID 1963581); also: nearly all actives have a fitted effect of over 45% in size
# Outline: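 Viability was counter-screened in parallel with the p53 agonist reporter by measuring intracellular ATP luminescence in the same HCT-116 p53RE-bla wells after 16 h compound treatment at 37 C.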
# [8] = p53 small molecule agonists, cell-based qHTS assay (AID 1963582; active = well fitted activation curve with a large enough effect in the signal ratio in the repeat runs, not every such curve was filed as active; the % refers to the signal ratio)
# Outline: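 Cells carrying a p53-responsive bla reporter are treated with test compounds for 16 h at 37 C; beta-lactamase activity is then detected with LiveBLAzer B/G FRET substrate after 2 h at room temperature.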
# [9] = target: 5-hydroxytryptamine receptor 2A (Homo sapiens) (UniProt P28223); experiment: 5-hydroxytryptamine receptor 2A (HTR2A) small molecule antagonists, cell-based qHTS assay (AID 1963586); also: nearly all actives have a fitted effect of over 45% in size; also: potency is read from the fitted curve at half-maximal effect
# Outline: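 CHO cells stably expressing human HTR2A were plated for 18 h at 37 C, then loaded with calcium dye for 1 h. Compounds were preincubated 5 min at room temperature before DOI (4 nM solution) was added. Kinetic fluorescence was read for 3 min.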
# [10] = target: 5-hydroxytryptamine receptor 2A (Homo sapiens) (UniProt P28223); experiment: 5-hydroxytryptamine receptor 2A (HTR2A) small molecule agonists, cell-based qHTS assay (AID 1963587); also: nearly all actives have a fitted effect of over 30% in size; also: potency is read from the fitted curve at half-maximal effect
# Outline: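 HTR2A-CHO cells, plated 18 h at 37 C/5% CO2, dye-loaded 1 h at 37 C; compounds in DMSO added by pin tool (agonist mode). Intracellular calcium flux read as kinetic fluorescence on FDSS over 2 min at 1 s intervals.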
# [11] = target: Muscarinic acetylcholine receptor M1 (Homo sapiens) (UniProt P11229); experiment: Cholinergic receptor muscarinic 1 (CHRM1) small molecule antagonists, cell-based qHTS assay (AID 1963588); also: nearly all actives have a fitted effect of over 40% in size
# Outline: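 Compounds were tested at 15 concentrations in three independent runs. Dye-loaded CHRM1-CHO cells were exposed 5 min at room temperature before stimulation by acetylcholine added at 50nM. Intracellular calcium was read kinetically on FDSS for 3 min.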
# [12] = target: Muscarinic acetylcholine receptor M1 (Homo sapiens) (UniProt P11229); experiment: Cholinergic receptor muscarinic 1 (CHRM1) small molecule agonists, cell-based qHTS assay (AID 1963589); also: nearly all actives have a fitted effect of over 35% in size
# Outline: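 Cells were plated and incubated 18 h at 37 C/5% CO2, loaded with calcium dye for 1 h at 37 C, then treated with compounds in DMSO. Fluorescence was recorded kinetically at 1 sec intervals.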
# [13] = cAMP Responsive Elements (CRE) small molecule agonists, cell-based qHTS assay (AID 1963590)
# Outline: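 Cells carrying a CRE-driven beta-lactamase reporter (HEK 293T) are seeded, incubated overnight (18 h), and treated with test compounds for 3 h at 37 C; reporter activity is then detected with a FRET substrate after 2 h at room temperature.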
# [14] = cAMP Responsive Elements (CRE) small molecule antagonists, cell-based qHTS assay (AID 1963591; active = well fitted inhibition curve with a large enough effect in the signal ratio in the repeat runs, not every such curve was filed as active; the % refers to the signal ratio)
# Outline: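 Cells (CRE-bla HEK 293T, DMEM with 10% dialyzed FBS and 25 mM HEPES) are seeded and incubated 18 h. Compounds are added with NKH477 agonist at 0.25 uM final for 3 h, then FRET substrate for 2 h.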
# [15] = target: Beta-2 adrenergic receptor (Homo sapiens) (UniProt P07550); experiment: Adrenergic beta2 receptor (ADRB2) small molecule antagonists, cell-based qHTS assay (AID 1963592); also: series mostly up to about 92 µM; nearly all actives have a fitted effect of over 50% in size
# Outline: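 Assay format: CHO-ADRB2 cells, 18-20hr seeding at 37C/5% CO2, then compound plus 1nM isoproterenol agonist mix for 0.5hr RT. Homogeneous time-resolved fluorescence cAMP detection after 1hr, expressed as 665/615 nm ratio.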
# [16] = target: D(2) dopamine receptor (Homo sapiens) (UniProt P14416); experiment: Dopamine D2 receptor (DRD2) small molecule agonists, cell-based qHTS assay (AID 1963594); also: nearly all actives have a fitted effect of over 35% in size
# Outline: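 HEK293 cells stably expressing DRD2 were cultured 24 h at 37 C, then given Ro20-1724 (0.1 mM final) and compounds for 10 min at room temperature. NKH477 (200nM) was then added for 30 min. cAMP was read by HTRF.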
# [17] = target: D(2) dopamine receptor (Homo sapiens) (UniProt P14416); experiment: Dopamine D2 receptor (DRD2) small molecule antagonists, cell-based qHTS assay (AID 1963595; active = well fitted inhibition curve with a large enough effect in the signal ratio in the repeat runs, with a control signal flat; the % refers to the signal ratio)
# Outline: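 Antagonist mode in DRD2-HEK293 cells: after compound addition with 0.1 mM Ro20-1724, cells received quinpirole (12 nM) and NKH477 (200 nM) for 30 min at room temperature; HTRF cAMP read after 1 h detection.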
# [18] = target: KiSS-1 receptor (Homo sapiens) (UniProt Q969F8); experiment: Human kisspeptin (KISS1R) small molecule agonists, calcium flux assay in KISS1R-HEK293 cells (AID 1920064; active = well fitted curve in the direction sought with a large enough effect in the repeat runs; an effect the other way counts as inactive or inconclusive)
# Outline: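 Agonist activity is monitored as intracellular calcium rise in engineered HEK293 cells carrying human KISS1R. Cells are dye-loaded for 1 h at 37 C before compound addition, and fluorescence is recorded for 3 min.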
# [19] = p53 small molecule agonists, cell-based qHTS assay with human liver microsomes (AID 1963577)
# Outline: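 p53RE-bla reporter cells were pre-incubated 5 h at 37 C, then treated with compounds plus human liver microsomes (0.5 mg/mL final) and NADPH (0.5 mg/mL final) for 16 h at 37 C. Beta-lactamase activity was read by LiveBLAzer fluorescence after 2 h at room temperature.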
# [20] = target: Beta-2 adrenergic receptor (Homo sapiens) (UniProt P07550); experiment: Adrenergic beta2 receptor (ADRB2) small molecule agonists, cell-based qHTS assay (AID 1963593);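 also: CHO cells stably overexpressing human ADRB2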
# Outline: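 CHO cells stably over-expressing ADRB2 were plated overnight at 37C, then dosed with compounds plus a stimulation mix containing 100uM IBMX and 25uM Ro-20-1724 for 0.5hr at room temperature. cAMP was measured by HTRF competition, 1hr.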
# Sequence of Beta-2 adrenergic receptor (Homo sapiens) (P07550 whole entry, looked up): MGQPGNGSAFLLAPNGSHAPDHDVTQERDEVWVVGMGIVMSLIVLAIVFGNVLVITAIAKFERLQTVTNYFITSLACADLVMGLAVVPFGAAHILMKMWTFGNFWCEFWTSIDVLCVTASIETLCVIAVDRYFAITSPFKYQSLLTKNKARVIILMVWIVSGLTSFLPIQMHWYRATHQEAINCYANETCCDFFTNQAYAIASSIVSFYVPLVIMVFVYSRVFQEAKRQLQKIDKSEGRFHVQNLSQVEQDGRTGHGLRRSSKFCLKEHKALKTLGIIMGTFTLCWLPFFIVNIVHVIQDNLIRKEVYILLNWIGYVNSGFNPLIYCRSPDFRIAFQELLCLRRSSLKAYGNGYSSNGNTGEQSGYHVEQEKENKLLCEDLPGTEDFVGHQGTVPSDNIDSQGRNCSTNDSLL
# Sequence of KiSS-1 receptor (Homo sapiens) (Q969F8 whole entry, looked up): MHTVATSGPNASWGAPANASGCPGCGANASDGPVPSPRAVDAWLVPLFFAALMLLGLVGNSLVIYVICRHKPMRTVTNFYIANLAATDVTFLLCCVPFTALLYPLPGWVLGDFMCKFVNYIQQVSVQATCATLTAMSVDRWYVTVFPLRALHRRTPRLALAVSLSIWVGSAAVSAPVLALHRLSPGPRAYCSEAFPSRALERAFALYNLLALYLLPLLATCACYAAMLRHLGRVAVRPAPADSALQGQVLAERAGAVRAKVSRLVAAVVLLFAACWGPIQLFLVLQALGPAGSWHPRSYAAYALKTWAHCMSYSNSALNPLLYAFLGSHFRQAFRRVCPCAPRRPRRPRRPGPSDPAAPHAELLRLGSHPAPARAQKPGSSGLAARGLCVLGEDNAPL
# Sequence of Muscarinic acetylcholine receptor M1 (Homo sapiens) (P11229 whole entry, looked up): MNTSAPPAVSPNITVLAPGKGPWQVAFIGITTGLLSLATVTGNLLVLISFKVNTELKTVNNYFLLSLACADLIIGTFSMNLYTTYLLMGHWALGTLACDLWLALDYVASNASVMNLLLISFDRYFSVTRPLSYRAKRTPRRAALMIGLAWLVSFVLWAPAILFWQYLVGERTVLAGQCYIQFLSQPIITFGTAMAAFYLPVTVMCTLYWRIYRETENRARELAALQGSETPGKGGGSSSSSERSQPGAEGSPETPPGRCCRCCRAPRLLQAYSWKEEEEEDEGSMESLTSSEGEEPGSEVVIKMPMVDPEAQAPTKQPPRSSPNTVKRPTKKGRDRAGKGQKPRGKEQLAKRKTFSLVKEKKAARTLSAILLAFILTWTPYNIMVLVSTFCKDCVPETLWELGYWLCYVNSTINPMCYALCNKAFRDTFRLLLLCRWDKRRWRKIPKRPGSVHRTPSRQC
# Sequence of 5-hydroxytryptamine receptor 2A (Homo sapiens) (P28223 whole entry, looked up): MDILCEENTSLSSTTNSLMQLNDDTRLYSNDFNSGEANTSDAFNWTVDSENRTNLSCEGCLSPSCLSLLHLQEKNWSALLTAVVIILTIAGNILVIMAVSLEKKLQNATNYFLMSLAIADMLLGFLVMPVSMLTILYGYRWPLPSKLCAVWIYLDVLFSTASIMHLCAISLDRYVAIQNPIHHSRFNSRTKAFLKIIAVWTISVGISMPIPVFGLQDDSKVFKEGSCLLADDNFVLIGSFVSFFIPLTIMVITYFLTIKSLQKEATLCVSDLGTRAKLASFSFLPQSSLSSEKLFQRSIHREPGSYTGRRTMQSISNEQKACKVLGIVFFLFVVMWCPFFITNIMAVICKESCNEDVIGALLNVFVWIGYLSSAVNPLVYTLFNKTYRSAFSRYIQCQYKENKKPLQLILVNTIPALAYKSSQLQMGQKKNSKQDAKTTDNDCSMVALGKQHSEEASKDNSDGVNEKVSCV
# Sequence of D(2) dopamine receptor (Homo sapiens) (P14416 whole entry, looked up): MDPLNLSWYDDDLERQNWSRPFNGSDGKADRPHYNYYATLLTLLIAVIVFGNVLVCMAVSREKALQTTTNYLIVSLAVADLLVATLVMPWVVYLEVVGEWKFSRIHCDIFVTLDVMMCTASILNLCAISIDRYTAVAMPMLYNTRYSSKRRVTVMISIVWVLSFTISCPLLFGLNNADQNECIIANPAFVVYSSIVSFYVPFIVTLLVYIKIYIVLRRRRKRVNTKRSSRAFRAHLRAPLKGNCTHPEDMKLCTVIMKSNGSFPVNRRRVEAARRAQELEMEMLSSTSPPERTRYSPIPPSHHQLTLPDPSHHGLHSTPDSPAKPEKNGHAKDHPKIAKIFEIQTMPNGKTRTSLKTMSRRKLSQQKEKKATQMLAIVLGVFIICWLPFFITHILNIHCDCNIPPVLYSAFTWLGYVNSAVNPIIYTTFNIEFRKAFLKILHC
SMILES,Potency [1],Potency [2],Potency [3],Potency [4],Potency [5],Potency [6],Potency [7],Potency [8],Potency [9],Potency [10],Potency [11],Potency [12],Potency [13],Potency [14],Potency [15],Potency [16],Potency [17],Potency [18],Potency [19],Potency [20]
CC(C)S,inactive,inactive,inactive,inactive,inactive,inactive,inactive,inactive,inactive,inactive,inactive,inactive,inactive,inactive,inactive,inactive,inactive,–,–,–
CC1CC(O)CC(C)(C)C1 (stereo unspecified),inactive,inactive,inactive,inactive,inactive,inactive,inactive,inactive,inactive,inactive,inactive,inactive,inactive,inactive,inactive,inactive,inactive,inactive,inactive,inactive
CCOc1ccccc1OCC,inactive,inactive,inactive,inactive,inactive,inactive,inactive,inactive,inactive,inactive,inactive,inactive,inactive,inactive,inactive,inactive,inactive,inactive,inactive,inactive
CCC(=O)OC/C=C(\C)CCC=C(C)C,inactive,inactive,inactive,inactive,inactive,inactive,inactive,inactive,inactive,inactive,inactive,inactive,inactive,inactive,inactive,inactive,inactive,inactive,inactive,inactive
O=[N+]([O-])c1ccc(F)cc1F,inactive,inactive,–,inactive,inactive,–,inactive,inactive,inactive,inactive,inactive,–,inactive,inactive,inactive,inactive,inactive,–,inactive,inactive
Oc1c(Cl)ccc(Cl)c1Cl,inactive,inactive,inactive,–,inactive,inactive,inactive,inactive,inactive,inactive,inactive,inactive,inactive,inactive,inactive,inactive,inactive,–,inactive,–
Cc1ccc2c(c1)OCC(=O)CO2,inactive,inactive,inactive,inactive,inactive,inactive,inactive,inactive,inactive,inactive,inactive,inactive,inactive,inactive,inactive,inactive,inactive,inactive,inactive,–
OCC(CO)(CBr)CBr,inactive,inactive,inactive,–,inactive,inactive,inactive,–,inactive,inactive,inactive,–,inactive,inactive,inactive,inactive,inactive,–,–,–
CC(C)(C)OCC1CO1 (stereo unspecified),inactive,inactive,–,–,inactive,inactive,–,inactive,inactive,inactive,inactive,inactive,inactive,inactive,inactive,inactive,inactive,–,inactive,inactive
N[C@H](Cc1c[nH]c2ccccc12)C(=O)O,inactive,inactive,inactive,–,inactive,inactive,inactive,–,inactive,inactive and 19 µM (active),inactive,inactive,inactive,inactive,inactive,inactive,inactive,–,–,inactive
CC(C)=C1CC[C@@H](C)CC1=O,inactive,inactive,inactive,inactive,inactive,inactive,inactive,inactive,inactive,inactive,inactive,inactive,inactive,inactive,inactive,inactive,inactive,–,–,inactive
COC(CC(C)CCCC(C)(C)O)OC (stereo unspecified),inactive,inactive,inactive,inactive,inactive,inactive,inactive,inactive,inactive,inactive,inactive,inactive,inactive,inactive,inactive,inactive,inactive,inactive,inactive,–
Cc1cccc(S(=O)(=O)O)c1C,inactive,inactive,inactive,inactive,inactive,inactive,inactive,inactive,inactive,inactive,inactive,inactive,inactive,inactive,inactive,inactive,inactive,inactive,inactive,inactive
COc1ccc(-c2coc3cc(O)cc(O)c3c2=O)cc1,inactive,inactive,inactive,–,inactive,inactive,inactive,inactive,inactive and 33.4 µM (active),inactive,inactive,inactive,–,–,–,inactive,inactive,–,inactive,–
